Measurements taken from PubChem BioAssay (EPA / NIEHS).
Results filed as inconclusive are left out. Active and inactive are the calls of the source. The calls were made as follows, unless noted: active = hit-call score of the fitted dose curve at least 0.9, where 1 is the maximum; inactive = score below 0.9.

Columns and labels:
[1] = CCTE_Shafer_MEA_acute_burst_duration_mean: CCTE's Neural Acute Assay for Mean Burst Duration, Shafer Lab (AID 2284014);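 also: hits are decreases in mean burst duration relative to DMSO controls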
How it was run: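 Rat primary cortical neurons on 48-well MEA, treated at DIV 13 or 15 with 0.03-40 uM in at least 3 wells. Value is percent change in mean burst duration, comparing 40 min recordings at 37 C before and during exposure.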

[2] = CCTE_Shafer_MEA_acute_per_burst_spike_number_mean: CCTE's Neural Acute Assay for Average Number of Spikes Per Burst, Shafer Lab (AID 2284015);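 also: hits are decreases in mean spikes per burst versus baseline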
How it was run: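 Rat primary cortical neurons on 48-well MEAs (DIV 13 or 15) were treated with 0.03-40 uM compound at 37 C. Mean spikes per burst over 40 min were recorded before and after exposure and expressed as percent change from baseline, relative to DMSO.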

[3] = CCTE_Shafer_MEA_acute_interburst_interval_mean: CCTE's Neural Acute Assay for Mean Interburst Interval, Shafer Lab (AID 2284016);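 also: percent change of mean interburst interval versus each well's own pre-dose baseline; curves fitted for decrease in interburst interval relative to DMSO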
How it was run: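 Rat primary cortical neurons on 48-well MEAs at DIV 13 or 15 were exposed acutely to 0.03-40 uM. Spikes detected at 8x rms noise, 37 C. Mean interburst interval from 40 min recordings expressed as percent change from 40 min pre-treatment baseline.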

[4] = CCTE_Shafer_MEA_acute_burst_percentage_mean: CCTE's Neural Acute Assay for Percentage of Spikes in a Burst, Shafer Lab (AID 2284017);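 as to AC50: curve fitted for loss of signal so potency reflects decreased burst percentage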
How it was run: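 Primary rat cortical neurons on 48-well MEA plates, treated on DIV 13 or 15 at 0.03-40 uM. Spikes detected at 8x rms noise at 37C; percent change from 40-min baseline to 40-min post-dose recording, fitted versus DMSO.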

[5] = CCTE_Shafer_MEA_acute_burst_percentage_std: CCTE's Neural Acute Assay for Standard Deviation of Burst Percentage, Shafer Lab (AID 2284018);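 also: fitted in the negative direction so actives lower burst percentage SD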
How it was run: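 Rat primary cortical neurons on 48-well MEAs, DIV 13 or 15, 37 C. 40-min baseline then 40-min recording with compound (0.03-40 uM); well-level SD of per-electrode burst spike percentage, expressed as percent change from baseline.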

[6] = CCTE_Shafer_MEA_acute_per_network_burst_spike_number_mean: CCTE's Neural Acute Assay for Average Number of Spikes in a Network Burst, Shafer Lab (AID 2284019);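 as to AC50: curve fitted for loss of signal so actives reduce spikes per network burst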
How it was run: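 Rat primary cortical neurons on 48-well MEA at DIV 13 or 15, 37 C; compounds 0.03-40 uM, at least three wells each. 40-min baseline then 40-min exposure recording; percent change in mean spikes per network burst.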

[7] = CCTE_Shafer_MEA_acute_per_network_burst_electrodes_number_mean: CCTE's Neural Acute Assay for Mean Number of Electrodes in a Network Burst, Shafer Lab (AID 2284021);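 also: curves fitted for decreases only so hits reduce electrodes per burst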
How it was run: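 Cultures of rat cortex neurons were exposed on DIV 13 or 15 to compounds at 0.03-40 uM in at least three wells each. Activity over 40 min before and 40 min after exposure at 37 C gave the percent change in electrodes per network burst.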

[8] = CCTE_Shafer_MEA_acute_network_burst_percentage: CCTE's Neural Acute Assay for Percentage of Network Bursts, Shafer Lab (AID 2284022);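 also: curves fitted for loss so actives lower network burst percentage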
How it was run: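 Cortical neurons from rat were grown over microelectrode arrays and used on day 13 or 15 in vitro. Wells with at least 10 active electrodes received test chemical at 0.03-40 uM. Activity during 40 min of exposure was compared with the preceding 40-min baseline.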

[9] = CCTE_Shafer_MEA_acute_cross_correlation_area: CCTE's Neural Acute Assay for Area of Cross Correlation, Shafer Lab (AID 2284024);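 also: area under pooled inter-electrode spike cross-correlation near zero lag as percent change from own baseline; curves fitted for loss of cross-correlation area so actives lower synchrony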
How it was run: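 Acute exposure of mature rat cortical networks (day 13 or 15 post-plating) to 0.03-40 uM compound. Spontaneous spiking on MEA, 40 min pre- and post-dose at 37 C.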

[10] = CCTE_Shafer_MEA_acute_cross_correlation_HWHM: CCTE's Neural Acute Assay for Cross Correlation at Half Width at Half Maximum, Shafer Lab (AID 2284026);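 also: percent change per well from pre-dose baseline in spike cross-correlogram half width; hits are a decrease in cross-correlogram half width relative to DMSO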
How it was run: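 Primary cortex (rat), MEA, DIV 13/15; compound 0.03-40 uM; 40 min pre + 40 min post at 37 C; spike threshold 8x rms; wells need ≥10 active electrodes; endpoint = % change in cross-correlogram HWHM vs baseline, DMSO negative control.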

[11] = CCTE_Shafer_MEA_acute_synchrony_index: CCTE's Neural Acute Assay for Synchrony, Shafer Lab (AID 2284027);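 also: fitted for loss of signal so actives lower synchrony relative to DMSO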
How it was run: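 Readout is percent change in the unitless network synchrony index (0 low, 1 high) between a 40-min baseline and a 40-min recording in compound. Cultures were primary rat cortical neurons on MEAs, treated at 0.03-40 uM on DIV 13 or 15.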

[12] = molecular target: Estrogen receptor (Homo sapiens) (UniProt P03372); experiment: CCTE_Deisenroth_AIME_384WELL_LUC_Active: CCTE's 384-well Estrogen Receptor Transactivation Assay with AIME metabolic competence (ERTA luciferase; metabolism positive), Deisenroth Lab (AID 2284030; active = hit-call score of the fitted dose curve at least 0.9, where 1 is the maximum)
How it was run: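 In this metabolism-positive format, a 2-hour exposure to alginate-immobilized rat S9 precedes a 24 hour luciferase transactivation readout in VM7Luc4E2 cells. Dosing spans 10 concentrations from 0.002 to 200 uM.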

[13] = CCTE_Deisenroth_AIME_384WELL_CTox_Active: Cytotoxicity Assessment (CTOX) in CCTE's 384-well Estrogen Receptor Transactivation Assay with AIME metabolic competence (metabolism positive), Deisenroth Lab (AID 2284037; active = hit-call score of the fitted dose curve at least 0.9, where 1 is the maximum;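 also: chemicals first conditioned 2 h by alginate-bound induced rat liver S9 before cells; activity means signal loss indicating cell death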)
How it was run: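 Chemicals pre-incubated 2 hours with alginate-immobilised phenobarbital/beta-naphthoflavone-induced male Sprague Dawley rat liver S9, then conditioned medium applied 24 hour to VM7Luc4E2 cells. Viability by fluorogenic protease substrate; 10-point series 0.002 - 200 uM.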

[14] = molecular target: Estrogen receptor (Homo sapiens) (UniProt P03372); experiment: CCTE_Deisenroth_AIME_384WELL_LUC_Inactive: CCTE's 384-well Estrogen Receptor Transactivation Assay without AIME metabolic competence (ERTA luciferase; metabolism negative), Deisenroth Lab (AID 2284038; active = hit-call score of the fitted dose curve at least 0.9, where 1 is the maximum;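 also: VM7Luc4E2 breast cells given medium preincubated 2 h with S9-free microspheres; hits raise estrogen receptor luciferase signal so potencies reflect agonists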)
How it was run: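 Metabolism-negative mode: chemicals (10-point, 0.002–200 uM) held 2 h with alginate-water microspheres, then conditioned medium applied to VM7Luc4E2 cells for 24 h. Luciferase induction referenced to 17beta-estradiol.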

[15] = CCTE_Shafer_MEA_dev_firing_rate_mean: CCTE's Neural Network Formation Assay for Mean Firing Rate, Shafer Lab (AID 2284031);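 also: AUC of well mean spike rate recorded on DIV 5 7 9 and 12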;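 as to AC50: curve fitted for loss of firing so AC50 reflects decreased mean firing rate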
How it was run: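 Rat primary cortical neurons were seeded on multielectrode arrays and treated from plating through day 12, with redosing at each feed. Spontaneous spiking was recorded four times; mean firing rate AUC was fitted downward against DMSO.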

[16] = CCTE_Shafer_MEA_dev_per_burst_spike_percent: CCTE's Neural Network Formation Assay for Percent of Spikes in a Burst, Shafer Lab (AID 2284032);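 as to AC50: fitted as a decrease in burst spike percentage below DMSO baseline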
How it was run: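 Rat primary cortical neurons on 16-electrode MEA wells, dosed from plating day 0 for 12 days with renewal on DIV 5 and 9; spikes-in-bursts percentage averaged over bursting electrodes, collapsed as AUC across days 5, 7, 9, 12; loss direction versus DMSO.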

Measured: AC50

Estrogen receptor (Homo sapiens), sequence (P03372 whole entry, looked up): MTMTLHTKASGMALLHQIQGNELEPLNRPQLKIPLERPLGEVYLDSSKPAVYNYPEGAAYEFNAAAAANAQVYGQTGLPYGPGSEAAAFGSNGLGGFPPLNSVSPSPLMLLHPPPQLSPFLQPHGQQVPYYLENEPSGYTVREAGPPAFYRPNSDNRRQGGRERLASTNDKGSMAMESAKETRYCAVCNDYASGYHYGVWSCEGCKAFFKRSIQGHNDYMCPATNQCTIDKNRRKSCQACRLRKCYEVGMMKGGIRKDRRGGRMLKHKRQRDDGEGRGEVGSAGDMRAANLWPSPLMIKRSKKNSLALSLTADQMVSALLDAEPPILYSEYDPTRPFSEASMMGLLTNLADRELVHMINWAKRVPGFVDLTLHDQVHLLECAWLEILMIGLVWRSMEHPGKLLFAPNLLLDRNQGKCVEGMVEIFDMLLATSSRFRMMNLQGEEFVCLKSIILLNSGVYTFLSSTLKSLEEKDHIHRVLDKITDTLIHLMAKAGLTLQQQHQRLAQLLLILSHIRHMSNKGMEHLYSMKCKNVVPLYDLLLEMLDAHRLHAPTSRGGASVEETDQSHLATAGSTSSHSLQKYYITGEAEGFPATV

Nc1ccc(-c2ccc(N)cc2)cc1
inactive: [1] | [2] | [3] | [4] | [5] | [6] | [7] | [8] | [9] | [10] | [11] | [12] | [13] | [14]

CCCN(CCC)N=O
inactive: [1] | [2] | [3] | [4] | [5] | [6] | [7] | [8] | [9] | [10] | [11] | [12] | [13] | [14]

ClC1=C(Cl)[C@]2(Cl)[C@@H]3[C@@H]4C[C@@H]([C@H]5O[C@@H]45)[C@@H]3[C@@]1(Cl)C2(Cl)Cl
inactive: [1] | [3] | [5]
active: [2] 126 nM | [4] 94.9 nM | [6] 135 nM | [7] 116 nM | [8] 192 nM | [9] 318 nM | [10] 323 nM | [11] 117 nM | [15] 8230 nM | [16] 24200 nM

ClC1=C(Cl)[C@]2(Cl)[C@@H]3[C@H]4C[C@H]([C@@H]5O[C@H]45)[C@@H]3[C@@]1(Cl)C2(Cl)Cl
inactive: [3] | [5] | [7] | [8] | [15] | [16] | [14]
active: [1] 1050 nM | [2] 494 nM | [4] 23.9 nM | [6] 358 nM | [9] 11.9 nM | [10] 85.9 nM | [11] 24.8 nM | [12] 2760 nM

CN(C)CCO
inactive: [1] | [2] | [3] | [4] | [5] | [6] | [7] | [8] | [9] | [10] | [11] | [12] | [13] | [14]

CCSC(=O)N(CC)C1CCCCC1
active: [2] 20000 nM | [3] 31700 nM | [4] 7150 nM | [10] 8090 nM | [11] 3610 nM
inactive: [1] | [5] | [6] | [7] | [8] | [9]

C=CC(N)=O
inactive: [1] | [2] | [3] | [4] | [5] | [6] | [7] | [8] | [9] | [10] | [11] | [15] | [16]

O=C(O)C(F)(F)C(F)(F)C(F)(F)C(F)(F)C(F)(F)F
inactive: [1] | [2] | [3] | [4] | [5] | [6] | [7] | [8] | [9] | [10] | [11] | [15] | [16]
